Assay results published in PubChem BioAssay (NCATS).
Records with an inconclusive call do not appear. Active and inactive are the calls of the source. Unless noted, the call rests on the fitted dose curve; in most records, active means well fitted curve in the direction sought with a large enough effect; inconclusive means small, poorly fitted or top-dose-only effect, or another doubt; inactive means no such curve, though single readings can be large; an effect the other way counts as inactive or inconclusive.

How the values were obtained:
[1] = biological target: Alpha-galactosidase A (Homo sapiens) (UniProt P06280); assay: Counterscreen for Glucocerebrosidase Inhibitors: qHTS Assay for Human alpha-Galactosidase at pH 4.5 (AID 992)
Outline: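 Quantitative HTS: compounds tested from 0.7 nM up to 77 uM against 2 nM enzyme with 80 uM 4-MU alpha-D-galactopyranoside. The 20 min room-temperature reaction is stopped with 1M NaOH/1M glycine, pH 10.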

[2] = biological target: alpha-glucosidase (Oryza sativa, rice) (UniProt Q653V4); assay: Counterscreen for Glucocerebrosidase Inhibitors: qHTS Assay for Rice alpha-Glucosidase at pH 5.0 (AID 997)
Outline: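 Rice alpha-glucosidase (4 nM final) with 400 uM 4-methylumbelliferyl-alpha-D-glucopyranoside in citrate buffer pH 5.0, 20 min at room temperature, stopped at pH 10; fluorescence 365/440 nm, compounds 0.7 nM–77 uM, AC50 from Hill fits.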

[3] = Validation of Assay for Modulators of Lamin A Splicing (AID 1459; active means well fitted curve in the direction sought with a large enough effect in the signal ratio; the % refers to the signal ratio;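 further: cells exposed to compound for two days before reading; ratio rise marks activators and ratio drop marks inhibitors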)
Outline: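 Splicing correction read as GFP (500-530 nm) over DsRed2 (575-640 nm) object intensity after 48 h compound exposure of reporter HeLa S3 clones (600 cells/well, 2% FBS medium); ancitabine and cycloheximide titrations, 0.5% DMSO as vehicle.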

[4] = Cell Viability - LYMP2-023 (AID 975);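 further: cellular ATP measured by luciferase luminescence as viability proxy; series mostly up to about 92 µM; nearly all actives have a fitted effect of over 55% in size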
Outline: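 Concentration-dependent drop in intracellular ATP measures acute cytotoxicity in a human lymphoblastoid line treated for 24 hours in complete culture medium. AC50 values are taken from Hill-equation fits of qHTS data.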

[5] = Cell Viability - LYMP2-025 (AID 976); further: series mostly up to about 92 µM
Outline: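 In qHTS format, LYMP2-025 lymphoblastoid cells in complete culture medium received compound for 24 hr; ATP-based CellTiter-Glo signal gave viability, with AC50 derived by Hill equation.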

[6] = Cell Viability - LYMP2-002 (AID 977); further: potency means the concentration at half of the fitted maximal effect
Outline: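 Cytotoxicity is scored as concentration-dependent loss of cellular ATP in a human lymphoblastoid line after 24 hr compound treatment at 37 C. AC50 is obtained by modelling concentration-response data with the Hill equation.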

[7] = Cell Viability - LYMP2-006 (AID 978); further: series mostly up to about 92 µM; nearly all actives have a fitted effect of over 60% in size
Outline: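 Potency values are Hill-fit AC50s for decreases in intracellular ATP (CellTiter-Glo luminescence). LYMP2-006 lymphoblastoid cells, 2500 per well, were exposed to compound in complete culture medium for 24 hr at 37 C.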

[8] = Cell Viability - LYMP2-007 (AID 979);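 further: cells exposed to compound for 24 h before reading; nearly all actives have a fitted effect of over 60% in size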
Outline: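 Acute toxicity is scored as a concentration-dependent fall in intracellular ATP in human lymphoblastoid cells treated 24 hr at 37 C, measured by luciferase luminescence; Hill-equation modelling yields AC50.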

[9] = Cell Viability - LYMP2-008 (AID 980); further: nearly all actives have a fitted effect of over 60% in size
Outline: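 Acute cytotoxicity is scored as concentration-dependent loss of cellular ATP in a human lymphoblastoid line after 24 hr treatment at 37 C. ATP is quantified by luciferase luminescence.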

[10] = Cell Viability - LYMP2-010 (AID 981); further: nearly all actives have a fitted effect of over 55% in size
Outline: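 Acute toxicity is scored as a concentration-dependent loss of cellular ATP in human lymphoblastoid cells after 24 hr compound exposure in complete medium. Tetraoctylammonium bromide is the positive control.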

[11] = Cell Viability - LYMP2-012 (AID 982);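 further: cellular ATP by luciferase luminescence where a drop means cytotoxicity; cells exposed to compound for one day before reading; nearly all actives have a fitted effect of over 55% in size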
[12] = Cell Viability - LYMP2-014 (AID 983); further: series mostly up to about 92 µM; nearly all actives have a fitted effect of over 50% in size
Outline: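 Decrease in intracellular ATP after 24 hr treatment at 37 C, measured by luciferase luminescence, indicated cytotoxicity. Concentration-response data were fitted with the standard Hill equation to give AC50.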

[13] = Cell Viability - LYMP2-016 (AID 984); further: nearly all actives have a fitted effect of over 55% in size
Outline: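 Cytotoxicity was scored by luminescent ATP content (CellTiter-Glo) after 24 h compound exposure at 37 C of a human lymphoblastoid line at 2500 cells/well. Concentration-response data were fitted to the Hill equation for AC50.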

[14] = Cell Viability - LYMP2-018 (AID 985);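 further: compound exposure lasted 24 hr at 37 °C; nearly all actives have a fitted effect of over 50% in size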; further: potency means the concentration at half of the fitted maximal effect
Outline: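 Acute cytotoxicity is scored as a concentration-dependent drop in intracellular ATP after 24 hr exposure of the lymphoblastoid line in complete culture medium, measured by luciferase luminescence. Potency is expressed as AC50 from Hill modelling.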

[15] = Cell Viability - LYMP2-020 (AID 986)
Outline: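 Acute cytotoxicity in a human lymphoblastoid line is scored as a concentration-dependent fall in cellular ATP after 24 hr at 37 C in complete medium. The positive control is tetraoctylammonium bromide, and potency is given as Hill-fit AC50.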

[16] = Cell Viability - LYMP2-022 (AID 987); further: nearly all actives have a fitted effect of over 55% in size
Outline: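 Acute toxicity in a human lymphoblastoid line is scored as decreased intracellular ATP after 24 hr compound treatment at 37 C. ATP is measured by CellTiter-Glo luminescence; curves are fitted with the Hill equation to give AC50.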

[17] = Cell Viability - LYMP2-024 (AID 988); further: nearly all actives have a fitted effect of over 60% in size
Outline: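 Acute toxicity is measured as concentration-dependent loss of intracellular ATP in a human lymphoblastoid line treated 24 hours at 37 C. Luciferase luminescence quantifies ATP; AC50 values come from standard Hill-equation modelling.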

[18] = Cell Viability - LYMP2-026 (AID 989); further: nearly all actives have a fitted effect of over 50% in size
Outline: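 Concentration-dependent loss of intracellular ATP in human lymphoblastoid cells after 24 hr at 37 C, quantified by luciferase luminescence. AC50 derived from standard Hill equation.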

[19] = Cell Viability - LYMP1-002 - Assay at 24 hr (AID 993)
Outline: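 qHTS, LYMP1-002 lymphoblastoid, 24 h cpd, 37 C, CellTiter-Glo ATP luminescence; AC50 via Hill eq.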

[20] = Cell Viability - LYMP1-002 - Assay at 40 hr (AID 994); further: nearly all actives have a fitted effect of over 60% in size; further: potency means the concentration at half of the fitted maximal effect
Outline: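 Viability in the human lymphoblastoid line was measured as intracellular ATP via CellTiter-Glo after 40 hr compound exposure. Tetraoctylammonium bromide served as positive control.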

Measured: Potency

Alpha-galactosidase A (Homo sapiens), sequence (P06280 whole entry, looked up): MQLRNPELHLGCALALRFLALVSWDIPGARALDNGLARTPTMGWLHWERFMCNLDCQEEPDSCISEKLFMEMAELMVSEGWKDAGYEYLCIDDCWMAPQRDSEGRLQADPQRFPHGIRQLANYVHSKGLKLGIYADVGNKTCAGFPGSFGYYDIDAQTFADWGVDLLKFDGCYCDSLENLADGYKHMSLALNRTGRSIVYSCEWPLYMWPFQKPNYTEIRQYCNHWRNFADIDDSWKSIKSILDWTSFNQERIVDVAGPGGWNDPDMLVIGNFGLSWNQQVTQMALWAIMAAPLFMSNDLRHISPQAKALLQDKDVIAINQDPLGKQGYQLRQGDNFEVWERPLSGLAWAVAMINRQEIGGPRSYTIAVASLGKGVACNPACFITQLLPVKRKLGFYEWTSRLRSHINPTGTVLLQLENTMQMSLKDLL

Cc1ccc(S(=O)(=O)NC(=O)NN2CCCCCC2)cc1
inactive: [1] | [2] | [3]

O=C(O)CP(=O)(O)O
inactive: [1] | [2] | [3]

COc1cc(Cc2cnc(N)nc2N)cc(OC)c1OC
inactive: [4] | [5] | [6] | [7] | [8] | [9] | [10] | [11] | [12] | [13] | [14] | [15] | [16] | [17] | [18] | [1] | [19] | [20] | [2] | [3]

CCN(CC)CCOCCOC(=O)C1(c2ccccc2)CCCC1
inactive: [1] | [2] | [3]

CNCCC(Oc1ccccc1OC)c1ccccc1 (stereo not drawn)
inactive: [3]

O=C(O)CCCCCCCC(=O)O
inactive: [1] | [2] | [3]

Cc1cc(C)c(/C=C2\C(=O)Nc3ccccc32)[nH]1
inactive: [3]

COCCc1ccc(OCC(O)CNC(C)C)cc1 (stereo not drawn)
inactive: [3]

FC(F)(F)c1ccccc1-n1ccnc1
inactive: [1] | [2] | [3]

CCCCCN(CCCCC)C(=O)C(CCC(=O)O)NC(=O)c1ccc(Cl)c(Cl)c1 (stereo not drawn)
inactive: [3]

CCc1c(C)[nH]c2c1C(=O)C(CN1CCOCC1)CC2 (stereo not drawn)
inactive: [1] | [2] | [3]

CC(C(=O)O)c1ccc(CC2CCCC2=O)cc1 (stereo not drawn)
inactive: [3]

COCCOC(=O)C1=C(C)NC(C)=C(C(=O)OC(C)C)C1c1cccc([N+](=O)[O-])c1 (stereo not drawn)
inactive: [3]

COc1cc(C(=O)OCCCN2CCCN(CCCOC(=O)c3cc(OC)c(OC)c(OC)c3)CC2)cc(OC)c1OC
inactive: [1] | [2] | [3]

COc1ccc(CCN(C)CCCC(C#N)(c2cc(OC)c(OC)c(OC)c2)C(C)C)cc1OC (stereo not drawn)
inactive: [3]

CCOC(=O)C1=C(C)NC(C)=C(C(=O)OC)C1c1cccc([N+](=O)[O-])c1 (stereo not drawn)
inactive: [3]

COC(=O)[C@H]1[C@H]2C[C@@H]3c4[nH]c5cc(OC)ccc5c4CCN3C[C@H]2C[C@@H](OC(=O)c2cc(OC)c(OC)c(OC)c2)[C@@H]1OC
active: [6] 79.4 µM | [14] 50.1 µM | [20] 50.1 µM
inactive: [5] | [1] | [2] | [3]

CCCN1C[C@H](CSC)C[C@@H]2c3cccc4[nH]cc(c34)C[C@H]21
inactive: [3]

COc1cc2c(cc1OC)-c1cc(=Nc3c(C)cc(C)cc3C)n(C)c(=O)n1CC2
inactive: [1] | [2] | [3]

CCCCNC(=O)NS(=O)(=O)c1ccc(C)cc1
inactive: [4] | [5] | [6] | [7] | [8] | [9] | [10] | [11] | [12] | [13] | [14] | [15] | [16] | [17] | [18] | [19] | [20] | [2] | [3]

CC(C)COCC(CN(Cc1ccccc1)c1ccccc1)N1CCCC1 (stereo not drawn)
inactive: [3]

CCN(CC)CC(=O)Nc1c(C)cccc1C
inactive: [1] | [2] | [3]

CC(=O)OC(C)C[N+](C)(C)C (stereo not drawn)
inactive: [3]

CCN(Cc1ccncc1)C(=O)C(CO)c1ccccc1 (stereo not drawn)
inactive: [3]

c1ccc2c(c1)CCCC2C1=NCCN1 (stereo not drawn)
inactive: [3]

CN(C(=O)CCCOc1ccc2[nH]c(=O)ccc2c1)C1CCCCC1
inactive: [1] | [2] | [3]

CCn1nc(C(=O)O)c(=O)c2cc3c(cc21)OCO3
inactive: [1] | [2] | [3]

O=C(CCNNC(=O)c1ccncc1)NCc1ccccc1
inactive: [1] | [2] | [3]

CC(N=C(NC#N)Nc1ccncc1)C(C)(C)C (stereo not drawn)
inactive: [3]

CC(C)NCC(O)c1cc(O)cc(O)c1 (stereo not drawn)
inactive: [3]

COC(=O)[C@@H](N)Cc1ccc(O)c(O)c1
inactive: [1] | [2] | [3]

CCOC(=O)c1cnc2c(cnn2CC)c1NN=C(C)C
inactive: [1] | [2] | [3]

CCCCNc1ccc(C(=O)OCCN(C)C)cc1
inactive: [1] | [2] | [3]

C(=C\c1ccccc1)/CN1CCN(C(c2ccccc2)c2ccccc2)CC1
inactive: [1] | [2]

CN=C(NC#N)NCCSCc1nc[nH]c1C
inactive: [4] | [5] | [6] | [7] | [8] | [9] | [10] | [11] | [12] | [13] | [14] | [15] | [16] | [17] | [18] | [1] | [19] | [20] | [2]

CC1=NS(=O)(=O)c2cc(Cl)ccc2N1
inactive: [1] | [2]

O=C(O)CN(CCOCCOCCN(CC(=O)O)CC(=O)O)CC(=O)O
inactive: [1] | [2]

CN1CCN(CC(=O)N2c3ccccc3C(=O)Nc3cccnc32)CC1
inactive: [1] | [2]
